Laboratory results taken from PubChem BioAssay (Tox21).
Values joined by “and” are separate entries in the source; they are usually repeats but may differ in a detail not shown here. Identical values can stand only once. Inconclusive results are not listed. Where a call stands in place of a potency, no number is given. More than one record can exist for a structure, and the calls need not agree. Active and inactive are the calls of the source. The call rests on the fitted dose curve; in most records, active means well fitted cell-killing curve with a large enough effect in the repeat runs; inconclusive means weak or mixed curves, or effect the other way; inactive means no such curve, though single readings can be large or run the other way.

Assay: qHTS assay to identify small molecule antagonists of the glucocorticoid receptor (GR) signaling pathway - cell viability counter screen (AID 720693)
Details: GR-bla HeLa viability, CellTiter-Glo luminescence, 18 h, with 5 nM dexamethasone present; series mostly up to 58.5 µM
Further: nearly all actives have a fitted effect of over 55% in size.
Potency means the concentration at half of the fitted maximal effect.

Row | Compound | Potency
1 | CCCCCCOC(C)=O | inactive
2 | CC(=O)[C@@]1(O)CC[C@H]2[C@@H]3CCC4=CC(=O)CC[C@]4(C)[C@H]3CC[C@@]21C | inactive
3 | O=S(=O)(O)c1cc(S(=O)(=O)O)c2c(N=Nc3ccccc3)c(O)ccc2c1 | inactive
4 | Clc1ccc(Cl)c(Cl)c1Cl | inactive
5 | COC(=O)Nc1nc2ccc(Sc3ccccc3)cc2[nH]1 | inactive
6 | CN(C)c1cccc(O)c1 | inactive
7 | CC1=CC[C@H]2C[C@@H]1C2(C)C | inactive
8 | COC(=O)c1ccc(C(=O)OC)cc1 | inactive
9 | O=[N+]([O-])C(CO)(CO)CO | inactive
10 | CC(C)(C)C1CCC(O)CC1 (configuration not stated) | inactive
11 | O=C(c1ccc(O)cc1)c1ccc(O)cc1O | inactive
12 | c1ccc2[nH]cnc2c1 | inactive
13 | O=C1CCCCC1 | inactive
14 | CCCCCCCCCCC=CC1CC(=O)OC1=O (configuration not stated) | inactive
15 | CCOC(=O)[C@H](CCc1ccccc1)N[C@@H](C)C(=O)N1Cc2ccccc2C[C@H]1C(=O)O | inactive
16 | CC#C[C@]1(O)CC[C@H]2[C@@H]3CCC4=CC(=O)CCC4=C3[C@@H](c3ccc(N(C)C)cc3)C[C@@]21C | 5.35 µM (active)
17 | CCCCOCCOCCOC(=O)CCCCC(=O)OCCOCCOCCCC | inactive
18 | CCCCCCCCCCCCN | inactive
19 | CCCCC(CC)COC(C)=O (configuration not stated) | inactive

Row | Compound | Potency
20 | O=C(Cl)c1c(Cl)c(Cl)c(C(=O)Cl)c(Cl)c1Cl | inactive
21 | O=C(Oc1ccccc1)c1ccc(O)cc1 | inactive
22 | O=[N+]([O-])c1cccc(Cl)c1 | inactive
23 | O=c1c(-c2ccc(O)cc2)coc2cc(O)ccc12 | inactive
24 | Cc1cc(NS(=O)(=O)c2ccc(N)cc2)no1 | inactive
25 | Cc1cc(O)cc(C)c1Cl | inactive
26 | Cc1cc(O)c2c(c1)C(=O)c1cc(O)cc(O)c1C2=O | inactive
27 | CC1COc2ccccc2N1C(=O)C(Cl)Cl (configuration not stated) | inactive
28 | CCC(=O)O | inactive
29 | CC(=O)CCc1ccccc1 | inactive
30 | O=[N+]([O-])c1cc(N(CCO)CCO)ccc1NCCO | inactive
31 | O=S(=O)(Oc1ccc(Cl)cc1Cl)c1ccccc1 | inactive
32 | Cc1ccc(N)c(S(=O)(=O)O)c1 | inactive
33 | NC(=O)NNc1ccccc1 | inactive
34 | CCCCC/C=C\C/C=C\CCCCCCCC(=O)OC | inactive
35 | CCOC(=O)/C=C\C(=O)OCC | inactive
36 | CC1=C(CC(=O)O)c2cc(F)ccc2/C1=C\c1ccc(S(C)=O)cc1 (configuration not stated) | inactive
37 | CC(C)NCC(O)COc1cccc2ccccc12 (configuration not stated) | inactive

Assay: qHTS assay for identifying genotoxic compounds that show differential cytotoxicity against isogenic chicken DT40 cell lines with known DNA damage response pathways - Rev3 mutant cell line (AID 743014)
Details: chicken DT40 Rev3-/- viability, CellTiter-Glo, 40 h; series mostly up to 68.4 µM

Row | Compound | Potency
38 | CCCCCCOC(C)=O | 54.5 µM (active)
39 | CC(=O)[C@@]1(O)CC[C@H]2[C@@H]3CCC4=CC(=O)CC[C@]4(C)[C@H]3CC[C@@]21C | inactive and 17.2 µM (active)
40 | O=S(=O)(O)c1cc(S(=O)(=O)O)c2c(N=Nc3ccccc3)c(O)ccc2c1 | inactive
41 | Clc1ccc(Cl)c(Cl)c1Cl | inactive
42 | COC(=O)Nc1nc2ccc(Sc3ccccc3)cc2[nH]1 | 285 nM (active) and 217 nM (active)
43 | CN(C)c1cccc(O)c1 | inactive
44 | CC1=CC[C@H]2C[C@@H]1C2(C)C | inactive
45 | COC(=O)c1ccc(C(=O)OC)cc1 | inactive
46 | O=[N+]([O-])C(CO)(CO)CO | inactive
47 | CC(C)(C)C1CCC(O)CC1 (configuration not stated) | inactive
48 | O=C(c1ccc(O)cc1)c1ccc(O)cc1O | inactive
49 | c1ccc2[nH]cnc2c1 | inactive
50 | O=C1CCCCC1 | inactive
51 | C=C1CC[C@H](O)CC1=C/C=C1\CCC[C@]2(C)[C@@H]([C@H](C)/C=C/[C@H](C)C(C)C)CC[C@@H]12 | 12.1 µM (active) and 24.3 µM (active)
52 | CCOC(=O)[C@H](CCc1ccccc1)N[C@@H](C)C(=O)N1Cc2ccccc2C[C@H]1C(=O)O | inactive and 61.6 µM (active)
53 | CC#C[C@]1(O)CC[C@H]2[C@@H]3CCC4=CC(=O)CCC4=C3[C@@H](c3ccc(N(C)C)cc3)C[C@@]21C | 9.44 µM (active) and 48.6 µM (active)
54 | C=C(C)C(=O)OCCC[Si](OC)(OC)OC | inactive
55 | CCCCOCCOCCOC(=O)CCCCC(=O)OCCOCCOCCCC | inactive

Row | Compound | Potency
56 | CCCCCCCCCCCCN | inactive and 21.7 µM (active)
57 | CCCCC(CC)COC(C)=O (configuration not stated) | inactive
58 | O=C(Cl)c1c(Cl)c(Cl)c(C(=O)Cl)c(Cl)c1Cl | inactive
59 | O=C(Oc1ccccc1)c1ccc(O)cc1 | inactive
60 | O=[N+]([O-])c1cccc(Cl)c1 | inactive
61 | O=c1c(-c2ccc(O)cc2)coc2cc(O)ccc12 | inactive
62 | Cc1cc(NS(=O)(=O)c2ccc(N)cc2)no1 | inactive
63 | Cc1cc(O)cc(C)c1Cl | inactive
64 | Cc1cc(O)c2c(c1)C(=O)c1cc(O)cc(O)c1C2=O | inactive and 38.6 µM (active)
65 | CC1COc2ccccc2N1C(=O)C(Cl)Cl (configuration not stated) | 30.6 µM (active) and 24.3 µM (active)
66 | CCC(=O)O | inactive
67 | CC(=O)CCc1ccccc1 | inactive
68 | Cc1ccc(N)c(S(=O)(=O)O)c1 | inactive
69 | CCCCC/C=C\C/C=C\CCCCCCCC(=O)OC | 30.6 µM (active)
70 | CCOC(=O)/C=C\C(=O)OCC | inactive
71 | CC1=C(CC(=O)O)c2cc(F)ccc2/C1=C\c1ccc(S(C)=O)cc1 (configuration not stated) | 6.86 µM (active)
72 | CC(C)NCC(O)COc1cccc2ccccc12 (configuration not stated) | 61.8 µM (active) and inactive
